VP16 counter – counter-screen for ROR gamma inhibitors: Gal4-VP16 reporter; Drosophila S2 Gal4-VP16 UAS-luciferase, luminescence, 20 h; Potency, µM (highest dose often 53.6 µM), inactives show top-dose activity, negative = inhibition, hits mostly inhibitors; 310,000 tested, 3.5% active; AID 2546;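 also: Gal4-VP16 expression switched on by copper sulfate through the metallothionein promoter; potency is read from the fitted curve at half-maximal effect; nearly all actives have a fitted effect of over 50% in size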
RORgamma inh – ROR gamma (mouse) transcription inhibition | Potency, µM (titrated, usually from 53.6 µM), inactives show at the highest dose activity change, negative = inhibition, hits mostly inhibitors | P51450 | Drosophila S2 Gal4-RORgamma UAS-luciferase reporter, 20 h | 310,000 tested, 5.4% active; also: potency is read from the fitted curve at half-maximal effect; nearly all actives have a fitted effect of over 60% in size
Target sequence (P51450 whole entry, looked up, the tested form may be a part): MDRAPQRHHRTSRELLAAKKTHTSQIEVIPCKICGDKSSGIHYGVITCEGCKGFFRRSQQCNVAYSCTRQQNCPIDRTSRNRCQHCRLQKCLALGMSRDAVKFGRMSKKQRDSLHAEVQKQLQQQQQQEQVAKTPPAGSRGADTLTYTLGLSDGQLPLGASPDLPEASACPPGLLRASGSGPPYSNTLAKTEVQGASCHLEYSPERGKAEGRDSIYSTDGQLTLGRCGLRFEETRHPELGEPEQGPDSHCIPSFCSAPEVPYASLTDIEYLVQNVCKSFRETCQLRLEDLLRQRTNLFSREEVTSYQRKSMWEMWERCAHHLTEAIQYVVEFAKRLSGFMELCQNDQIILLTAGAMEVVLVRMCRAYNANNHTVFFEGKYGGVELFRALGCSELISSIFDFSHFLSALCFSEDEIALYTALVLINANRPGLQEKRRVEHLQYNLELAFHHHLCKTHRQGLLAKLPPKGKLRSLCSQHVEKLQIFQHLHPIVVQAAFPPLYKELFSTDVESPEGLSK
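ROR gamma transcriptional activity was tracked as Gal4-UAS luciferase output in stably transfected Drosophila Schneider cells, with compound added 1 hr before 700 uM copper sulfate induction and a 20 hr ambient-temperature incubation.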
DT40 TDP1 CPT – DT40-hTDP1 cell growth loss with CPT | chicken DT40 Tdp1-/-;hTDP1 cells + 20 nM CPT, ATP luminescence, 48 h | Potency, µM (highest dose often 46.2 µM), for the others: top-dose activity change, negative = growth inhibition, hits mostly inhibitors | 420,000 tested, 12% active; also: potency is read from the fitted curve at half-maximal effect; nearly all actives have a fitted effect of over 55% in size
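Chicken DT40 Tdp1-/- cells stably complemented with human TDP1 were seeded at 400 cells/well in medium containing 20 nM camptothecin, exposed to pin-transferred compounds, and grown at 37 °C for at least 48 hr. Viability was read as ATP luminescence.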
IL1B secr inh – inhibitors of inflammasome signaling (IL-1 beta secretion); THP-1 LPS/ATP IL-1B secretion, AlphaLISA, 16 h; hits give low values; activity change, % at 57.5 µM; 360,000 tested, 4.7% active; AID 743279; in the data active = activity change below about -50%; inconclusive = mostly about -30% to -49%
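THP-1 cells pretreated 1 hr with compounds (up to 57.5 uM final), then stimulated with LPS (250 ng/mL final) plus ATP (1.25 mM final); secreted IL-1B measured by AlphaLISA after 16 hr, decreased signal indicating inhibition.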
ELG1 repair inh – blocks ELG1-dependent DNA repair in HEK293T cells | HEK293T ELG1-luciferase reporter, luminescence, 16 h; DNA damage induced by 5-fluorouridine | Potency, µM (series often up to 46.1 µM), for inactives: at the top dose activity change, negative = inhibition, actives largely listed as inhibitors | 330,000 tested, 2.3% active | AID 504467; also: potency is read from the fitted curve at half-maximal effect; nearly all actives have a fitted effect of over 55% in size
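DMSO vehicle served as the neutral condition. Each well held 2,000 cells given 5-fluorouridine plus compound; after 16 hr at 37 °C/5% CO2, ONE-Glo was added and luciferase measured 30 min later.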
DT40 TDP1 no CPT – qHTS for Inhibitors of human tyrosyl-DNA phosphodiesterase 1 (TDP1): qHTS in cells in absence of CPT; DT40 Tdp1-/- hTDP1 cells, no CPT, ATP luminescence, 48 h; Potency, µM (titrated, usually from 46.2 µM), without a hit: at the highest dose activity change, negative = growth inhibition, hits mostly inhibitors; 420,000 tested, 15% active; also: potency is read from the fitted curve at half-maximal effect; nearly all actives have a fitted effect of over 55% in size
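Chicken DT40 Tdp1-/- cells stably complemented with human TDP1 were seeded at 400 cells/well with DMSO in place of 20 nM camptothecin. After compound pinning, cells grew at least 48 hr at 37 °C; viability read by CellTiter-Glo luminescence.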
* = called active by the depositor; ? = inconclusive; · = not tested or not shown; [ ] = dose if it differs, or a comment. The list is not random: actives were taken first. Their share in the collection is about 21%. Unless noted, calls follow the shape of the dose curve; as a rule, active = well fitted curve in the direction sought with a large enough effect; inconclusive = small, poorly fitted or top-dose-only effect, or another doubt; inactive = no such curve, though single readings can be large; an effect the other way counts as inactive or inconclusive. % is scaled to controls: 0 for no effect and ±100 for the full control effect.

SMILES | VP16 counter | RORgamma inh | DT40 TDP1 CPT | IL1B secr inh | ELG1 repair inh | DT40 TDP1 no CPT
Clc1cccc(CON/C=N/c2ncnc3sccc23)c1 | -24% | ? | 18µM* | -12 | ? | 10µM*
O=C1c2ccccc2C(Nc2cccnc2)N1Cc1ccccc1Cl (stereo not given) | -10% | -2% | ? | 32 | 21% | 21µM*
Cc1cnc(NC(=O)C2COc3ccccc3O2)s1 (stereo not given) | 8.9µM* | 7.1µM* | 21µM* | 5 | ? | ?
CN(Cc1cc(=O)n2ccsc2n1)Cc1nc2ccccc2c(=O)[nH]1 | ? | 7.9µM* | 8% | 0 | -4% | 2%
N#C/C(=C(/O)CSc1n[nH]c(N)n1)c1nc2ccccc2[nH]1 | -3% | -34% | 3% | 25 | 7% | -4%
Nc1ccn([C@@H]2O[C@H](CNCc3ccc(OCC(=O)Nc4nccs4)cc3)[C@@H](O)[C@H]2O)c(=O)n1 | · | · | -1% | 30 | · | 6%
CC(=O)Nc1ccc(NC(=O)CSc2ncc(C(=O)Nc3ccc(Cl)cc3)c(=O)n2C)cc1 | · | · | ? | 4 | ? | ?
Cc1csc2c(N3CCN(C(=O)Nc4ccccc4)CC3)ncnc12 | -20% | ? | 9.2µM* | ? | ? | 16µM*
Cc1cc2nc(C3CCCCC3)c(Cc3cccc(Cl)c3)n2c(C)c1Br | · | · | -18% | 38 | · | -25%
Cc1ccc(SC[C@H](Cc2ccccc2)N2CC[C@@H](NC(=O)OCc3ccccc3)CCC2=O)cc1 | -2% | ? | 18µM* | · | -30% | 13µM*
CCc1ccc(NC(=O)CSc2nc3ccccc3nc2Cc2ccccc2OC)cc1 | · | · | 0% | · | · | ?
COc1ccc(C)cc1-n1c(=O)c2ccccc2c2ccccc2c1=O | 3% | -24% | 6% | -2 | ? | 3%
COCC(C)n1c(C)cc(C(=O)CN2c3cccc4cccc(c34)S2(=O)=O)c1C (stereo not given) | · | · | -27% | -4 | 1% | ?
COc1ccc(CCNC(=O)c2cc(=O)[nH]c3ccc(S(=O)(=O)N4CCCCC4)cc23)cc1OC | · | · | 2% | · | · | -17%
O=C(NC(=S)Nc1ccccc1O)c1ccc(-c2ccc(Cl)cc2)o1 | 7.9µM* | 3.2µM* | 23µM* | -1 | -2% | 16µM*
COc1cccc(OC)c1C(=O)NC(C)C12CC3CC(CC(C3)C1)C2 (stereo not given) | -2% | -17% | ? | 14 | -32% | ?
NC(=O)c1c(-c2ccc(Cl)cc2Cl)csc1NC(=O)Cc1ccccc1 | 7.1µM* | ? | 8.2µM* | -3 | ? | 9.2µM*
S=C(Nc1ccc(Cl)cc1)N1CCOCC1 | · | · | -8% | -26 | · | -24%
O=C(Cn1c(=O)nc(-c2ccccc2)c2ccccc21)Nc1ccc(Cl)cc1F | · | · | -13% | · | · | -25%
Cc1ccc(CCNC(=O)c2cc(-c3ccncc3)nc3ccccc23)cc1 | 1% | 15% | ? | 18 | ? | ?
CCN(CC(=O)Nc1ccc2c(c1)OC(F)(F)O2)Cc1nc2ccccc2c(=O)[nH]1 | ? | 10µM* | ? | 0 | -29% | ?
CCC(=O)n1nc(-c2ccc(Cl)cc2)nc1NCc1ccccc1 | 12% | ? | 15µM* | -17 | ? | 16µM*
CN(C)S(=O)(=O)c1ccc(NC(=O)c2ccncc2)cc1 | -16% | 3% | 3% | 9 | -18% | -17%
CN(CC(=O)NCc1ccccc1)CC(=O)Nc1ccc(Cl)c(C(F)(F)F)c1 | · | · | 15µM* | -11 | -23% | 18µM*
Cc1c(CCOC(=O)CC23CC4CC(CC(C)(C4)C2)C3)sc[n+]1CC(=O)c1ccccc1 | -13% | 18% | 16µM* | -81* | -7% | 16µM*
SMILES | VP16 counter | RORgamma inh | DT40 TDP1 CPT | IL1B secr inh | ELG1 repair inh | DT40 TDP1 no CPT
Cc1ccccc1C(=O)Nc1ccnn1C1CCN(Cc2ccc(CO)o2)CC1 | -12% | -18% | -3% | 19 | ? | 24%
COc1cc(C(=O)NC2CCN(C)CC2)ccc1Nc1ncc2c(n1)N(C1CCCCC1)CCC(=O)N2C | · | · | 0.92µM* | 4 | · | 0.58µM*
CC(C)=CCC/C(C)=C/CNC(=O)CC1C[C@H](C(=O)N2CCCCC2)[C@@]2(C)c3[nH]c4ccccc4c3CCN2C1=O (stereo not given in full) | · | · | 21µM* | 62 | 6% | 13µM*
CC#CCN(Cc1ccco1)C(=O)C1CCC(=O)N(CCc2cccc(F)c2)C1 (stereo not given) | · | · | 21µM* | -2 | · | 15µM*
COc1cccc(Cc2nc3ccccc3nc2SCC(=O)N2CCCCC2C)c1 (stereo not given) | · | · | ? | · | · | 5.2µM*
Cc1ccc(-c2noc(-c3nnn(CC(=O)Nc4cc(Cl)ccc4C)c3N)n2)cc1 | · | · | 20% | · | · | 1%
CC1=NN(c2nc(-c3ccc(C)cc3)cs2)C(=O)C1N=Nc1ccc(C(N)=O)cc1 (stereo not given) | -10% | 12% | 4.6µM* | 40 | -10% | 5.2µM*
Cc1ccc(NC(=S)NC(=O)Cc2ccccc2)c(O)c1 | ? | 20µM* | ? | -11 | 23% | -1%
CCOc1ccc(NC(=S)Nc2ccc3nsnc3c2)cc1 | ? | -91% | 5.8µM* | 3 | -1% | 8.2µM*
Cc1ccc2nc(N(CCCN(C)C)C(=O)c3ccc(S(=O)(=O)N4CCCCCC4)cc3)sc2c1 | ? | 11µM* | ? | · | ? | ?
COc1c(Cl)cc(Cl)cc1CNCCSc1nnnn1C | · | · | 4% | · | · | -14%
CCNC(=S)Nc1cc(OC)c(NC(=O)c2ccco2)cc1OC | -10% | 13µM* | 1% | -13 | -5% | -16%
COc1cc(/C=C/c2cncc(/C=C/c3cc(OC)c(OC)c(OC)c3)c2)cc(OC)c1OC | · | · | -7% | · | · | -12%
CC1C/C(=N\NC(N)=S)c2cc(Cl)ccc2S1 (stereo not given) | 2µM* | 0.63µM* | -2% | 12 | ? | ?
CCCN(CCC)Cc1cc(=O)oc2cc(C)c(Cl)cc12 | · | · | ? | 6 | · | ?
Cn1ncc(Cl)c1C(=O)Nc1cccc(Cl)c1 | -11% | -21% | -10% | -19 | 9% | -17%
Cc1nn2c(NCCCN(C)C)c3c(nc2c1-c1ccccc1)CCC3 | -20% | 11µM* | ? | -11 | 6% | 29µM*
CCOc1cc(NC(=O)c2ccccc2C)c(OCC)cc1NC(=O)C1=Cc2ccccc2OC1 | 3%[0.365 µM] | 8% | 7.3µM* | 0 | -13% | 5.8µM*
O=C(NNC(=O)c1cc(Cl)ccc1O)c1ccc(NS(=O)(=O)c2cccs2)cc1 | · | · | 3% | 51 | 1% | 10%
CCn1ccnc1CN(C)Cc1nc(-c2ccccc2)no1 | ? | ? | -14% | 9 | ? | 0%
CN(Cc1ccc(Cl)cc1Cl)C(=O)c1cc(=O)c2ccccc2o1 | 11% | 22% | ? | -13 | 9% | 23µM*

Screens: PubChem, National Center for Advancing Translational Sciences (NCATS)
